Test systems include OVCAR-5 ovarian; SK-OV-3 ovarian; IGROV1 ovarian; OVCAR-3 ovarian; HS 578T breast; NCI/ADR-RES ovarian; T-47D breast; BT-549 breast; MDA-MB-435 melanoma; SW-620 colon; MCF7 breast; HCT-116 colon; HCC-2998 colon; KM12 colon; OVCAR-8 ovarian; OVCAR-4 ovarian.
Common to all, as to assay: NCI-60 one-dose screen, 48 h (100 = growth as untreated, 0 = no growth, -100 = all killed)
What all share (details): 10 µM unless noted

About 83,000 compounds went through this panel and 20% of them were active in at least one assay; those are over-represented in the sample as a whole.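 Step 1: grow cells in 96-well plates. Step 2: add test compound at a single concentration. Step 3: incubate 48 h. Step 4: record percent growth.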 Values without a mark were called inactive. The source made the active and inactive calls. How the source made its calls: active means growth percent below 10; inactive means the rest.

Take `O=C(NCCc1ccccc1)C1CCC(=O)N1Cc1ccc(Br)cc1` (stereo not drawn): the growth with OVCAR-5 ovarian was 94.4%; in the experiment on SK-OV-3 ovarian, 101%; in the experiment on IGROV1 ovarian, 103%; in the experiment with OVCAR-3 ovarian, 116%; in the experiment on HS 578T breast it was 113%; in the experiment with NCI/ADR-RES ovarian, 107%. In addition, the growth in the experiment on T-47D breast was 106%; with BT-549 breast, 107%; in the experiment on MDA-MB-435 melanoma it was 110%; with SW-620 colon, 97.5%; in the experiment on MCF7 breast it was 102%; in the experiment with HCT-116 colon, 77.9%. Besides, the growth was 108% with HCC-2998 colon and 106% in the experiment with KM12 colon.
On to `CCN(CC)c1ccc(C(O)C2=CC(=O)c3ccccc3C2=O)cc1` (stereo not drawn), for which the growth in the experiment with OVCAR-8 ovarian was -3.87% (active); in the experiment with OVCAR-5 ovarian, -23.8% (active); in the experiment with SK-OV-3 ovarian it was 73.1%; in the experiment with IGROV1 ovarian, -42.7% (active); with OVCAR-3 ovarian, -77.2% (active); with HS 578T breast it was -10.6% (active). The growth was 84.4% with NCI/ADR-RES ovarian; -60.6% (active) with T-47D breast; 23.6% in the experiment on BT-549 breast; -42.7% (active) in the experiment on SW-620 colon; 9.53% (active) with MCF7 breast; -9.43% (active) with HCT-116 colon. For the same molecule, the growth was -60.5% (active) in the experiment on HCC-2998 colon and 1.59% (active) in the experiment on KM12 colon.
Consider `Cc1nn(-c2ccccc2)c2nc3c(nc12)C(=O)CCC3`, for which the growth in the experiment with OVCAR-5 ovarian was 104%; with OVCAR-4 ovarian it was 81.4%; with SK-OV-3 ovarian, 99.7%; in the experiment with IGROV1 ovarian, 96.6%; in the experiment on OVCAR-3 ovarian it was 98.8%; in the experiment on HS 578T breast, 97.1%. The growth in the experiment with NCI/ADR-RES ovarian is 94.8%; with T-47D breast it was 79.2%; with BT-549 breast it was 90.9%; in the experiment with MDA-MB-435 melanoma, 98.1%; in the experiment on SW-620 colon, 105%; with MCF7 breast, 84.9%. In addition, the growth in the experiment on HCC-2998 colon is 92%; with KM12 colon, 87.1%.
Take `O=Nc1ccc(O)c(=O)cc1`: the growth was 68.1% with OVCAR-5 ovarian; 108% with SK-OV-3 ovarian; 18.7% in the experiment with IGROV1 ovarian; 107% in the experiment on HS 578T breast; 38% in the experiment on NCI/ADR-RES ovarian; 18.5% with T-47D breast. The growth is 32.5% in the experiment on BT-549 breast; 32% in the experiment with MDA-MB-435 melanoma; -43% (active) in the experiment with SW-620 colon; 20.9% in the experiment on MCF7 breast; 2.12% (active) with HCT-116 colon; 97.8% in the experiment with HCC-2998 colon.
In the case of `O=C(NCCCO)c1cc(Cl)ccc1O`, the growth with OVCAR-8 ovarian was 17.8%; in the experiment with OVCAR-5 ovarian, 45%; in the experiment with SK-OV-3 ovarian it was 40.6%; in the experiment with IGROV1 ovarian it was 28.1%; with OVCAR-3 ovarian, -14.9% (active); in the experiment on HS 578T breast, 19.3%. The growth in the experiment with NCI/ADR-RES ovarian was 95.8%; with T-47D breast it was 30%; in the experiment with BT-549 breast it was 19.2%; in the experiment on SW-620 colon, 23.1%; in the experiment on MCF7 breast it was 18.9%; in the experiment on HCT-116 colon, 10.9%. In addition, the growth in the experiment on HCC-2998 colon was 21.4%; in the experiment with KM12 colon it was 14.5%.
With `Cc1nn(-c2ccccc2)c(Cl)c1C(CC(=O)c1ccc(Cl)cc1)CC(=O)c1ccc(Cl)cc1`, the growth is 93.8% in the experiment with OVCAR-5 ovarian; 91.8% in the experiment with SK-OV-3 ovarian; 101% in the experiment on IGROV1 ovarian; 91.7% in the experiment with OVCAR-3 ovarian; 97.3% with HS 578T breast; 90.2% with NCI/ADR-RES ovarian. Besides, the growth is 85.8% in the experiment on T-47D breast; 85.6% in the experiment on BT-549 breast; 90.9% in the experiment with MDA-MB-435 melanoma; 96.4% in the experiment on SW-620 colon; 92.7% in the experiment with MCF7 breast; 75.4% with HCT-116 colon. The growth in the experiment with HCC-2998 colon was 99.1%; in the experiment with KM12 colon it was 86.1%.
Regarding `Cc1nn(-c2ccc(Cl)cc2)c2nc3c(nc12)c(=O)oc1ccccc13`, the growth with OVCAR-5 ovarian was 98%; in the experiment with OVCAR-4 ovarian, 113%; with SK-OV-3 ovarian it was 107%; in the experiment on IGROV1 ovarian, 119%; in the experiment on OVCAR-3 ovarian, 118%; with HS 578T breast, 107%. The growth was 102% in the experiment with NCI/ADR-RES ovarian; 111% in the experiment with T-47D breast; 89.8% in the experiment with BT-549 breast; 106% in the experiment with MDA-MB-435 melanoma; 104% in the experiment with SW-620 colon; 99.1% in the experiment with MCF7 breast. Besides, the growth was 105% with HCT-116 colon, 98.2% in the experiment on HCC-2998 colon and 112% with KM12 colon.
For `CN(C(=O)c1ccccc1)N(C)C(=O)c1ccccc1`, the growth in the experiment on OVCAR-8 ovarian is 103%; in the experiment on OVCAR-5 ovarian, 99.3%; in the experiment with SK-OV-3 ovarian, 105%; with IGROV1 ovarian, 95.2%; with OVCAR-3 ovarian, 127%; in the experiment on HS 578T breast, 109%. Also, the growth in the experiment on NCI/ADR-RES ovarian is 108%; in the experiment on BT-549 breast, 97%; in the experiment on SW-620 colon, 106%; in the experiment on MCF7 breast it was 95.2%; with HCT-116 colon it was 100%; in the experiment with HCC-2998 colon it was 116%. The growth in the experiment with KM12 colon was 113%.
For the molecule `CC(C)(C)c1cc(O)c(O)c(C(C)(C)C)c1`, the growth in the experiment with OVCAR-8 ovarian is 39.8%; with OVCAR-5 ovarian it was 55.3%; in the experiment on SK-OV-3 ovarian, 67%; in the experiment with IGROV1 ovarian, 49.9%; with OVCAR-3 ovarian it was 20.9%; in the experiment with HS 578T breast it was 43.6%. The growth with NCI/ADR-RES ovarian was 51.9%; with T-47D breast it was 12.8%; in the experiment on BT-549 breast it was 61.2%; in the experiment with SW-620 colon, 19.3%; in the experiment on MCF7 breast it was 36.3%; in the experiment with HCT-116 colon, 15.8%. In addition, the growth is 59.5% in the experiment on HCC-2998 colon and 48.1% in the experiment with KM12 colon.
On to `CCSc1nnc2n(Cc3ccccc3)c(=O)c3c(C)c(C(N)=O)sc3n12`, for which the growth with OVCAR-5 ovarian is 94.3%; in the experiment with OVCAR-4 ovarian it was 99.5%; in the experiment on SK-OV-3 ovarian it was 88.5%; with IGROV1 ovarian, 101%; with OVCAR-3 ovarian, 119%; with HS 578T breast it was 101%. Besides, the growth in the experiment with NCI/ADR-RES ovarian was 97.1%; in the experiment on T-47D breast it was 99.8%; with BT-549 breast, 88.9%; in the experiment with MDA-MB-435 melanoma, 105%; in the experiment with SW-620 colon, 109%; in the experiment on MCF7 breast it was 96.8%. In addition, the growth in the experiment with HCT-116 colon is 100%; with HCC-2998 colon, 101%; with KM12 colon it was 105%.
Take `OC(c1cc(C(F)(F)F)nc2c(C(F)(F)F)cccc12)C1CCCCN1` (stereo not drawn): the growth in the experiment on OVCAR-4 ovarian is 56.7%; in the experiment on SK-OV-3 ovarian, 78.7%; with IGROV1 ovarian, 44.7%; in the experiment with OVCAR-3 ovarian, 73.7%; in the experiment with HS 578T breast, 62.4%; in the experiment with NCI/ADR-RES ovarian, 50.5%. Besides, the growth is 75.2% in the experiment on T-47D breast; 67.6% with BT-549 breast; 61.5% with MDA-MB-435 melanoma; 72.9% in the experiment with SW-620 colon; 21.8% with MCF7 breast; 44.7% with HCT-116 colon. The growth is 20.1% in the experiment with HCC-2998 colon and 32.7% in the experiment with KM12 colon.

The record behind these values is PubChem BioAssay (NCI).
